The panel holds about 79,000 compounds, 15% with a hit somewhere; the sample as a whole holds those more often. A number with no mark means an inactive call. Cut-off read from the data, not from the text of the source: active = growth inhibition above about 70%; inactive = the rest.

The record followed here is PubChem BioAssay (NCI).

A short description of one test: NCI Yeast Anticancer Drug Screen. Data for the rad50 strain (AID 155).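 Note: 0% = growth of vehicle-only cultures of the same strain.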 As to conditions: S. cerevisiae rad50 strain growth inhibition; at 50.0 µM; active compounds read high. A digest of the protocol: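 Vehicle-treated cultures provide the reference for the growth inhibition reported for compound-exposed, repair-deficient yeast.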
Turning to `COC(=O)C1C2CC3C(OC(=O)C31)C2OC(=O)[C@](OC)(c1ccccc1)C(F)(F)F` (some centres not stated), the growth inhibition is 24.2%.
With `O=C(O)CCSc1ccccc1`, the growth inhibition was 25.2%.
Same read-out and setting: under `CCN(CC)CCOC(NC(C)=O)(c1ccccc1)c1ccccc1` stands 3.5%; under `CCCCCCCCCCCCCC(=O)Cl`, -52.4%.
Still for that read-out and setting: to `CCCCCCCCCC1(C(=O)OCC)OC1(C)C` (configuration not stated) belongs 8.55%; to `CCOC(=O)NC1C2CC3C(C2)C31` (configuration not stated), -54.6%.
On the same count and under the same terms, to `CC1=NNC(=O)CC1C(O)c1ccccc1` (configuration not stated) belongs -31.1%.

The nature of the next test: NCI Yeast Anticancer Drug Screen. Data for the mec2-1 strain (AID 157). As to conditions: S. cerevisiae mec2-1 strain, at 50.0 µM, active compounds read high. A digest of the protocol:
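Compounds were applied to mec2-1 yeast cells. Their growth was then compared with that of vehicle-treated cultures to give growth inhibition.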
Regarding `COc1ccc2cc1Oc1ccc(cc1)CC1=NCCc3cc(OC)c(OC)c(c31)Oc1cc3c(cc1OC)CCN(C)C3C2` (configuration not stated), the growth inhibition was -14.6%.
Take `C=C(Br)CNC(=O)Nc1ccccn1`: the growth inhibition was 4.55%.
Still for that read-out and setting: to `c1csc(-c2cc(-c3cccs3)c(-c3ccsc3)s2)c1` belongs -43.4%.
Turning to `O=C1NC(N(Cc2ccccc2)Cc2ccccc2)=NC1(c1ccccc1)c1ccccc1`, the growth inhibition was 2.85%.
Consider `CCNC(=O)Oc1cccc(NC(=O)CC)c1`, for which the growth inhibition is -4.2%.
Same read-out and setting: to `N#Cc1nc(CC(=O)c2ccccc2Cl)c(CC(=O)c2ccccc2Cl)nc1C#N` belongs 20.1%.
Turning to `N#C[C@H](c1nc2ccccc2[nH]1)c1nc2ccccc2nc1Cl`, the growth inhibition is 2.5%.
On the same count and under the same terms, under `CC(=O)NOCC1NC(=O)C(CONC(C)=O)NC1=O` (configuration not stated) stands 18.1%; under `CCOC(=O)C(O)C(O)C(O)C(O)C(=O)OCC` (configuration not stated), -8.15%.
The same measure, in the same setting: to `CC(C)OC(=S)Nc1ccc(Cl)c(COC(C)(C)C)c1` belongs -16.2%; to `CC1(C)CSC(C)(C)C(=O)N1`, -1.95%.
Regarding `O=C(O)c1[nH]c(=O)[nH]c(=O)c1C(=O)O`, the growth inhibition was 0.55%.
For `NC(=S)N/N=C1/CC(=O)N(c2ccccc2)C1c1ccccc1` (configuration not stated), the growth inhibition was 13.2%.
Still for that read-out and setting: to `CCN1c2ccccc2CC(C#N)(CCN(C)C)c2ccccc21` (configuration not stated) belongs 5.45%; to `Cc1cnc2c(N)nc(-c3ccccc3)nc2n1`, -2.1%; to `C=COC(=O)N1CCCCC1`, 15.8%.
As to `O=C1CN(c2ccccc2)C(=O)CN1/N=C/c1ccc(O)c(O)c1`, the growth inhibition was 8.75%.
In the case of `CC1CC2C3(C1)CC(C(=O)OC3=O)C2(C)C` (configuration not stated), the growth inhibition is -11.4%.
The same measure, in the same setting: under `COc1ccc(C(CC(=O)O)CC(=O)O)cc1[N+](=O)[O-]` stands -1.7%.
With `COC(=O)c1cc(C(=O)c2ccccc2)cc2c1c(=O)[nH]c1ccccc12`, the growth inhibition is -7.5%.
On to `Nc1ccc(C(=O)NN2C(=O)C(Cl)C2c2ccccc2Cl)cc1` (configuration not stated), for which the growth inhibition was 32.7%.
The same measure, in the same setting: to `S=c1nc[nH]c2c1ncn2C1CCCC1` belongs -4.75%; to `Cc1cc(C)c(NC(=O)Nc2cccc(Cl)c2)c(C)c1`, 17.3%.
`O=C(OCC1OC(OC(=O)c2ccccc2)C(O)C1OC(=O)c1ccccc1)c1ccccc1` (configuration not stated): the growth inhibition was 15.7%.
On to `[O-]c1csc2n(-c3ccccc3)c3ccccc3[n+]12`, for which the growth inhibition was -16%.
`COc1nc(SC)nc2[nH]ccc12`: the growth inhibition is 9.75%.
For `O=S(=O)(O)c1cc(N=Nc2cc(S(=O)(=O)O)c3cccnc3c2O)ccc1/C=C/c1ccc(N=Nc2cc(S(=O)(=O)O)c3cccnc3c2O)cc1S(=O)(=O)O.[Cu+2].[Na+]`, the growth inhibition was 18.2%.
For `O=C1CN(Cc2ccccc2)CCO1`, the growth inhibition is -4.3%.
With `CC(C)/C(Cl)=N\OC(NC(=O)P(=O)(c1ccccc1)c1ccccc1)(C(F)(F)F)C(F)(F)F`, the growth inhibition was 52.2%.
Still for that read-out and setting: to `O=c1[nH][nH]c(=O)c2[nH]cnc12` belongs -8.2%; to `CN1CCCc2cccc(NC(=O)C3CCCNC3=O)c21` (configuration not stated), 1.35%.
As for `CC(=O)Nc1c([N+](=O)[O-])cc(C2CCCCC2)cc1[N+](=O)[O-]`, the growth inhibition was -7.25%.
On to `COC1(c2ccccc2)OC(=O)C(C)(C)c2ccccc21` (configuration not stated), for which the growth inhibition is 7.65%.
As to `COC(=O)C1C2CC3C(OC(=O)C31)C2OC(=O)[C@](OC)(c1ccccc1)C(F)(F)F` (some centres not stated), the growth inhibition is 20.9%.
Still for that read-out and setting: to `O=C(O)CCSc1ccccc1` belongs -23.4%; to `CCN(CC)CCOC(NC(C)=O)(c1ccccc1)c1ccccc1`, -9.55%.
Same read-out and setting: under `CCCCCCCCCCCCCC(=O)Cl` stands -4%.
On to `CCCCCCCCCC1(C(=O)OCC)OC1(C)C` (configuration not stated), for which the growth inhibition was -15.8%.
On the same count and under the same terms, under `CCOC(=O)NC1C2CC3C(C2)C31` (configuration not stated) stands -32.7%; under `CC1=NNC(=O)CC1C(O)c1ccccc1` (configuration not stated), 3.65%.

The next test is described as follows: NCI Yeast Anticancer Drug Screen. Data for the sgs1 mgt1 strain (AID 161).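 Note: 0% = growth of cultures given vehicle only.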 As to conditions: S. cerevisiae sgs1 mgt1 strain, at 50.0 µM, active compounds read high. A digest of the protocol: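 Yeast cells carrying a defined DNA-repair defect were exposed to test compounds. Growth inhibition was measured relative to vehicle-treated controls.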
For the compound `COc1ccc2cc1Oc1ccc(cc1)CC1=NCCc3cc(OC)c(OC)c(c31)Oc1cc3c(cc1OC)CCN(C)C3C2` (configuration not stated), the growth inhibition is -12.4%.
`C=C(Br)CNC(=O)Nc1ccccn1`: the growth inhibition is -3.3%.
Regarding `c1csc(-c2cc(-c3cccs3)c(-c3ccsc3)s2)c1`, the growth inhibition is -32.2%.
The same measure, in the same setting: to `O=C1NC(N(Cc2ccccc2)Cc2ccccc2)=NC1(c1ccccc1)c1ccccc1` belongs 23.2%.
With `CCNC(=O)Oc1cccc(NC(=O)CC)c1`, the growth inhibition is -0.25%.
On the same count and under the same terms, to `N#Cc1nc(CC(=O)c2ccccc2Cl)c(CC(=O)c2ccccc2Cl)nc1C#N` belongs 5.6%.
As to `N#C[C@H](c1nc2ccccc2[nH]1)c1nc2ccccc2nc1Cl`, the growth inhibition was 21.9%.
The same measure, in the same setting: under `CC(=O)NOCC1NC(=O)C(CONC(C)=O)NC1=O` (configuration not stated) stands -47.1%; under `CCOC(=O)C(O)C(O)C(O)C(O)C(=O)OCC` (configuration not stated), 1.9%; under `CC(C)OC(=S)Nc1ccc(Cl)c(COC(C)(C)C)c1`, -4.65%.
Take `CC1(C)CSC(C)(C)C(=O)N1`: the growth inhibition is -3.6%.
Take `O=C(O)c1[nH]c(=O)[nH]c(=O)c1C(=O)O`: the growth inhibition is -15.1%.
Same read-out and setting: to `NC(=S)N/N=C1/CC(=O)N(c2ccccc2)C1c1ccccc1` (configuration not stated) belongs 37%.
On the same count and under the same terms, under `CCN1c2ccccc2CC(C#N)(CCN(C)C)c2ccccc21` (configuration not stated) stands 2.65%.
As to `Cc1cnc2c(N)nc(-c3ccccc3)nc2n1`, the growth inhibition is -6.9%.
With `C=COC(=O)N1CCCCC1`, the growth inhibition is 0.5%.
For `O=C1CN(c2ccccc2)C(=O)CN1/N=C/c1ccc(O)c(O)c1`, the growth inhibition is -3.25%.
On the same count and under the same terms, under `CC1CC2C3(C1)CC(C(=O)OC3=O)C2(C)C` (configuration not stated) stands -7.35%; under `COc1ccc(C(CC(=O)O)CC(=O)O)cc1[N+](=O)[O-]`, -2.1%; under `COC(=O)c1cc(C(=O)c2ccccc2)cc2c1c(=O)[nH]c1ccccc12`, -16.4%.
`Nc1ccc(C(=O)NN2C(=O)C(Cl)C2c2ccccc2Cl)cc1` (configuration not stated): the growth inhibition is 27.9%.
Turning to `S=c1nc[nH]c2c1ncn2C1CCCC1`, the growth inhibition was -4.55%.
As to `Cc1cc(C)c(NC(=O)Nc2cccc(Cl)c2)c(C)c1`, the growth inhibition is 1.7%.
As to `O=C(OCC1OC(OC(=O)c2ccccc2)C(O)C1OC(=O)c1ccccc1)c1ccccc1` (configuration not stated), the growth inhibition was 19.3%.
Turning to `[O-]c1csc2n(-c3ccccc3)c3ccccc3[n+]12`, the growth inhibition is 1.85%.
Consider `COc1nc(SC)nc2[nH]ccc12`, for which the growth inhibition is -4.2%.
For `O=S(=O)(O)c1cc(N=Nc2cc(S(=O)(=O)O)c3cccnc3c2O)ccc1/C=C/c1ccc(N=Nc2cc(S(=O)(=O)O)c3cccnc3c2O)cc1S(=O)(=O)O.[Cu+2].[Na+]`, the growth inhibition was 34.6%.
As for `O=C1CN(Cc2ccccc2)CCO1`, the growth inhibition was -3.55%.
On the same count and under the same terms, under `CC(C)/C(Cl)=N\OC(NC(=O)P(=O)(c1ccccc1)c1ccccc1)(C(F)(F)F)C(F)(F)F` stands 50.8%.
The same measure, in the same setting: to `O=c1[nH][nH]c(=O)c2[nH]cnc12` belongs 29.1%; to `CN1CCCc2cccc(NC(=O)C3CCCNC3=O)c21` (configuration not stated), -2.3%.
Same read-out and setting: to `CC(=O)Nc1c([N+](=O)[O-])cc(C2CCCCC2)cc1[N+](=O)[O-]` belongs 4.25%; to `COC1(c2ccccc2)OC(=O)C(C)(C)c2ccccc21` (configuration not stated), 14.2%; to `COC(=O)C1C2CC3C(OC(=O)C31)C2OC(=O)[C@](OC)(c1ccccc1)C(F)(F)F` (some centres not stated), 10.6%.
Take `O=C(O)CCSc1ccccc1`: the growth inhibition is -13.8%.
On the same count and under the same terms, to `CCN(CC)CCOC(NC(C)=O)(c1ccccc1)c1ccccc1` belongs 9.85%.
Take `CCCCCCCCCCCCCC(=O)Cl`: the growth inhibition is -47.2%.
As for `CCCCCCCCCC1(C(=O)OCC)OC1(C)C` (configuration not stated), the growth inhibition is 5.75%.
Still for that read-out and setting: under `CCOC(=O)NC1C2CC3C(C2)C31` (configuration not stated) stands -29.4%; under `CC1=NNC(=O)CC1C(O)c1ccccc1` (configuration not stated), -12.1%.
